Assay results: PubChem BioAssay (EPA / NIEHS)
Where “and” joins values, the source holds several entries; their conditions need not be identical. Identical values can stand only once. Records with an inconclusive call do not appear. The source holds several records for some structures; these can differ, active in one and inactive in another. Calls of active or inactive are those of the source. Rule for the calls, unless noted: active = hit-call score of the fitted dose curve at least 0.9, where 1 is the maximum; inactive = score below 0.9.

Experiments:
[1] = CCTE_Shafer_MEA_dev_burst_rate: CCTE's Neural Network Formation Assay for Burst Rate, Shafer Lab (AID 2284042);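 for AC50: potency for loss of burst rate below DMSO control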
Outline: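 Developmental network assay measuring how 12-day exposure of rat cortical neuron cultures alters bursting on extracellular MEA recordings. Values are AUC of well-mean burst rate across four recording days, relative to DMSO vehicle.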

[2] = CCTE_Shafer_MEA_dev_bursting_electrodes_number: CCTE's Neural Network Formation Assay for Number of Bursting Electrodes, Shafer Lab (AID 2284043; active = hit-call score of the fitted dose curve at least 0.9, where 1 is the maximum;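 for AC50: potency is for loss of bursting electrodes relative to DMSO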)
Outline: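 Counted: electrodes with burst rate ≥1 per 2 min in each well. Cells: primary rat cortex, 1.5 x 10^5/well, on 16-electrode MEA wells. Exposure: DIV 0–12, compound renewed DIV 5 and 9. Recording days 5, 7, 9, 12; AUC vs DMSO baseline.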

[3] = CCTE_Shafer_MEA_dev_per_burst_interspike_interval: CCTE's Neural Network Formation Assay for Burst Interspike Interval, Shafer Lab (AID 2284044);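 note: mean spike spacing inside bursts as AUC over recordings on days 5 7 9 12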;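 for AC50: potency for a decrease of within-burst interspike interval below DMSO level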
Outline: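 Primary rat cortical neurons on 48-well MEA plates, exposed from day 0 through day 12, treatment renewed at DIV 5 and 9. Within-burst interspike interval recorded days 5, 7, 9, 12, well-averaged, summarised as AUC; negative fit versus DMSO.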

[4] = CCTE_Shafer_MEA_dev_burst_duration_mean: CCTE's Neural Network Formation Assay for Mean Burst Duration, Shafer Lab (AID 2284045);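 for AC50: curve fitted for loss meaning shorter burst duration than DMSO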
Outline: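 Network-formation assay in primary rat cortical neurons; treatment spans twelve days of development. Mean burst duration per well is integrated by trapezoidal AUC and fitted in the loss-of-signal direction against DMSO baseline.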

[5] = CCTE_Shafer_MEA_dev_interburst_interval_mean: CCTE's Neural Network Formation Assay for Mean Interburst Interval, Shafer Lab (AID 2284046);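 note: well-mean interburst interval of bursting electrodes as AUC over four recording days; curve fitted for decrease in interburst interval relative to DMSO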
Outline: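 Network formation assay in primary rat cortical cultures, exposed from DIV 0 to 12. Mean interburst interval per well, integrated as AUC over four recordings.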

[6] = CCTE_Shafer_MEA_dev_inter_network_spike_interval_mean: CCTE's Neural Network Formation Assay for Mean Inter-network Spike Interval, Shafer Lab (AID 2284047);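 for AC50: potency for a decrease in mean inter-network spike interval below DMSO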
Outline: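 Compound was given at plating to primary rat cortical neurons and renewed with full medium changes on DIV 5 and 9. Extracellular activity was recorded on days 5, 7, 9, 12; AUC values were fitted for loss relative to DMSO control.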

[7] = CCTE_Shafer_MEA_dev_network_spike_number: CCTE's Neural Network Formation Assay for Number of Network Spikes, Shafer Lab (AID 2284048);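 note: synchronized bursts across electrodes counted on days 5 7 9 12 and integrated as AUC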;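 for AC50: fit as a loss of signal meaning fewer network spikes than DMSO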
Outline: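 Extracellular recordings from 16-electrode wells track network formation in rat cortical cultures under continuous treatment from plating. The endpoint is network spike number, expressed as AUC across DIV 5–12 relative to DMSO vehicle.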

[8] = CCTE_Shafer_MEA_dev_network_spike_peak: CCTE's Neural Network Formation Assay for Mean Number of Electrodes in Network Spike, Shafer Lab (AID 2284049);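 for AC50: fitted for loss of signal meaning fewer electrodes in network spikes than DMSO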
Outline: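 Continuous 12-day exposure of rat cortical cultures, starting at plating, on MEA plates. Endpoint: electrodes participating in network-spike peaks, AUC across DIV 5–12, DMSO as negative control.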

[9] = molecular target: Estrogen receptor (Homo sapiens) (UniProt P03372); assay: CCTE_Deisenroth_AIME_384WELL_LUC_Shift: CCTE's 384-well Estrogen Receptor Transactivation Assay with AIME metabolic competence data shift (ERTA luciferase; difference in metabolism positive and negative), Deisenroth Lab (AID 2284041);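 note: shift is response with S9 minus without S9 so positive means metabolism raised ER signal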
Outline: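 Here, parent compounds undergo 2 h phase I metabolism by PB/BNF-induced rat S9 before 24 h transactivation in VM7Luc4E2 cells; the curve models S9-positive minus S9-negative response over a 10-point series.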

DIO2 (gene 1734) = assay: CCTE_GLTED_hDIO2: CCTE's human Deiodinase 2 (DIO2) Inhibition Assay, Great Lakes Toxicology and Ecology Division (GLTED) Lab (AID 2284050; active = hit-call score of the fitted dose curve at least 0.9, where 1 is the maximum)
Outline: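 Inhibition is judged by reduced iodide release: uninhibited human DIO2 frees iodide from substrate over 3 h, measured afterward by Sandell-Kolthoff colorimetry. Iodinated chemicals or nitrite, iron and thiocyanate may interfere.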

Measured: AC50

Sequence of Estrogen receptor (Homo sapiens) (P03372 whole entry, looked up): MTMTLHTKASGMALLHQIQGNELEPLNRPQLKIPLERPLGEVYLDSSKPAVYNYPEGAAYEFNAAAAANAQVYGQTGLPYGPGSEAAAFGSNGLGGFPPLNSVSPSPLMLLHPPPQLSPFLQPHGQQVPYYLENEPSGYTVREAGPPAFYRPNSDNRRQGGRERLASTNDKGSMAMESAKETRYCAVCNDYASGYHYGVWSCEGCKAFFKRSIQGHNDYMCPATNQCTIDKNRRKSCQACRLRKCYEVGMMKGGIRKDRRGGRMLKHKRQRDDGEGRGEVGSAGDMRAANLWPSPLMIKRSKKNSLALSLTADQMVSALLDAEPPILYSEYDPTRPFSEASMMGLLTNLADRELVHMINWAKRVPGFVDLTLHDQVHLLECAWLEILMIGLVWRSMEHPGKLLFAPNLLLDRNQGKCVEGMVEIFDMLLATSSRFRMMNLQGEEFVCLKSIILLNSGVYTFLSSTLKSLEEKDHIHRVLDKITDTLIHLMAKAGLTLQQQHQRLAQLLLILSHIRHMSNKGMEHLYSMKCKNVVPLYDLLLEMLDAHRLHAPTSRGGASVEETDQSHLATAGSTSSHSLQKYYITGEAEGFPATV

CCCN(CC)CC1COC2(CCC(C(C)(C)C)CC2)O1 (configuration not stated)
active: [1] 0.136 µM | [2] 0.223 µM | [3] 0.234 µM | [4] 157 nM | [5] 0.325 µM | [6] 0.257 µM | [7] 93.3 nM | [8] 0.305 µM

CNC(=O)Oc1cccc2ccccc12
active: [1] 4.84 µM | [2] 15 µM | [7] 1000 nM | [8] 20.3 µM and 22.6 µM
inactive: [1] | [3] | [4] | [5] | [6] | [7]

CCOC(=O)C(C)OC(=O)c1cc(Oc2ccc(C(F)(F)F)cc2Cl)ccc1[N+](=O)[O-] (configuration not stated)
not listed: DIO2 (gene 1734)
inactive: all other assays above

CC1(C)C(C(=O)OC(C#N)c2cccc(Oc3ccccc3)c2)C1(C)C (configuration not stated)
inactive: [1] | [4] | [5]
active: [2] 15.4 µM | [3] 18.5 µM | [6] 2.56 µM | [7] 515 nM | [8] 13.5 µM

CCN(CC)c1nc(C)cc(OP(=S)(OC)OC)n1
active: [2] 30.5 µM | [5] 88.6 µM | [8] 30.8 µM | DIO2 (gene 1734) 31.1 µM
not listed: [9]
inactive: all other assays above

CCCCOCN(C(=O)CCl)c1c(CC)cccc1CC
inactive: [9]
active: DIO2 (gene 1734) 17.6 µM

CS(=O)(=O)c1ccc(C(=O)C2C(=O)CCCC2=O)c([N+](=O)[O-])c1
active: DIO2 (gene 1734) 24.8 µM
not listed: [9]
inactive: all other assays above

CS(=O)(=O)c1cc(C(F)(F)F)ccc1C(=O)c1cnoc1C1CC1
not listed: DIO2 (gene 1734)
inactive: all other assays above

CC(C)(C)C(=O)C(Oc1ccc(Cl)cc1)n1cncn1 (configuration not stated)
active: [2] 39.6 µM | [8] 38.7 µM
not listed: [9] | DIO2 (gene 1734)
inactive: all other assays above

CCSC(=O)N1CCCCCC1
inactive: [9] | [1] | [3] | [4] | [5] | [6] | [7] | [8]
active: [2] 1.93 µM | [8] 5.75 µM

CO/N=C(/C1=NOCCO1)c1ccccc1Oc1ncnc(Oc2ccccc2Cl)c1F
active: [1] 789 nM and 637 nM | [2] 968 nM and 1.02 µM | [3] 2.28 µM and 518 nM | [4] 1.23 µM and 858 nM | [5] 2.3 µM and 1.29 µM | [6] 0.52 µM | [7] 527 nM and 449 nM | [8] 1.27 µM and 723 nM
inactive: [9] | [6] | DIO2 (gene 1734)

COP(=O)(OC)O/C(C)=C/C(=O)N(C)C
not listed: [2] | [9] | DIO2 (gene 1734)
inactive: all other assays above

N#CN=C1SCCN1Cc1ccc(Cl)nc1
not listed: [9] | DIO2 (gene 1734)
inactive: all other assays above

C=C(C)CN(CC)c1c([N+](=O)[O-])cc(C(F)(F)F)cc1[N+](=O)[O-]
active: [1] 13.3 µM | [2] 16.4 µM | [3] 22.1 µM | [5] 22.2 µM | [7] 23200 nM | [8] 18.1 µM
inactive: [9] | [4] | [6]
